# Results: PubChem BioAssay AID1159580 (chemical genetic matrix, 2015)
# About 2,000 (36%) of roughly 5,500 compounds were called active. Another 18% or so got no clear call; they are omitted. Some of the results follow. A number with no mark means an inactive call. No stated cut-off is given here; in the data, active means normalized growth mostly below about 0.91 (no sharp cut-off); inconclusive means no clear call, values can overlap the other calls; inactive means mostly above about 0.92.
# Test: chemical genetic growth profiling, strain panel (AID 1159580);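 further: tested at 20 µM; growth read once vehicle control cultures reached saturation at 30 °C; 1 = growth at the plate median or of vehicle wells; lower values mean less growth of the strain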
# Conditions: growth OD
# [1] = S. cerevisiae deletion strains, locus YDR150W, strain NUM1, active compounds read low
# [2] = S. cerevisiae deletion strains, locus YGR078C, strain PAC10, active compounds read low
# [3] = S. cerevisiae deletion strains, locus YGR229C, strain SMI1, active compounds read low
# [4] = S. cerevisiae deletion strains, locus YMR263W, strain SAP30, active compounds read low
# [5] = S. cerevisiae deletion strains, locus YMR307W, strain GAS1, active compounds read low
# [6] = S. cerevisiae deletion strains, locus YNL128W, strain TEP1, active compounds read low
# [7] = S. cerevisiae deletion strains, locus YNL153C, strain GIM3, active compounds read low
# [8] = S. cerevisiae deletion strains, locus YPL055C, strain LGE1, active compounds read low
# [9] = S. cerevisiae deletion strains, locus YAL013W, strain DEP1, active compounds read low
# [10] = S. cerevisiae deletion strains, locus YBR229C, strain ROT2, active compounds read low
# [11] = S. cerevisiae deletion strains, locus YCL061C, strain MRC1, active compounds read low
# [12] = S. cerevisiae deletion strains, locus YDL101C, strain DUN1, active compounds read low
# [13] = S. cerevisiae deletion strains, locus YDL134C, strain PPH21, active compounds read low
# [14] = S. cerevisiae deletion strains, locus YEL061C, strain CIN8, active compounds read low
# [15] = S. cerevisiae deletion strains, locus YHR030C, strain SLT2, active compounds read low
# [16] = S. cerevisiae deletion strains, locus YHR087W, strain rtc3, active compounds read low
# [17] = S. cerevisiae deletion strains, locus YJR043C, strain POL32, active compounds read low
# [18] = S. cerevisiae deletion strains, locus YJR075W, strain HOC1, active compounds read low
# [19] = S. cerevisiae deletion strains, locus YLR039C, strain RIC1, active compounds read low
# [20] = S. cerevisiae deletion strains, locus YLR058C, strain SHM2 (second series), active compounds read low
# [21] = S. cerevisiae deletion strains, locus YLR085C, strain ARP6, active compounds read low
# [22] = S. cerevisiae deletion strains, locus YLR262C, strain YPT6, active compounds read low
# [23] = S. cerevisiae deletion strains, locus YML094W, strain GIM5, active compounds read low
# [24] = S. cerevisiae deletion strains, locus YMR219W, strain ESC1, active compounds read low
# [25] = S. cerevisiae deletion strains, locus YNL298W, strain CLA4 (second series), active compounds read low
# [26] = S. cerevisiae deletion strains, locus YNL322C, strain KRE1, active compounds read low
# [27] = S. cerevisiae deletion strains, locus YNR030W, strain Alg12, active compounds read low
# [28] = S. cerevisiae deletion strains, locus YPL241C, strain CIN2, active compounds read low
# [29] = S. cerevisiae deletion strains, locus YPR135W, strain CTF4, active compounds read low
structure (smiles),measurement,setting,value
O=C1C2C=CC=CC2=NC(=S)N1CCN1CCC(=C(c2ccc(F)cc2)c2ccc(F)cc2)CC1 (centres undefined),normalized growth,"S. cerevisiae deletion strains, locus YAL040C, strain CLN3, active compounds read low",0.896
same,normalized growth,"S. cerevisiae deletion strains, locus YCL061C, strain MRC1 (second series), active compounds read low",1.01
same,normalized growth,[1],1
same,normalized growth,"S. cerevisiae deletion strains, locus YDR363W, strain ESC2, active compounds read low",0.951
same,normalized growth,"S. cerevisiae deletion strains, locus YER002W, strain NOP16, active compounds read low",1.04
same,normalized growth,[2],0.857 (active)
same,normalized growth,[3],0.717 (active)
same,normalized growth,[4],0.985
same,normalized growth,[5],0.707 (active)
same,normalized growth,[6],1.06
same,normalized growth,[7],0.578 (active)
same,normalized growth,"S. cerevisiae deletion strains, locus YNL197C, strain WHI3, active compounds read low",1.08
same,normalized growth,"S. cerevisiae deletion strains, locus YNL224C, strain SQS1, active compounds read low",1.02
same,normalized growth,"S. cerevisiae deletion strains, locus YOR083W, strain WHI5 (second series), active compounds read low",0.607 (active)
same,normalized growth,[8],1.03
CCOC(=O)Cc1csc(N=CNO)n1,normalized growth,[9],1.01
same,normalized growth,[10],1.02
same,normalized growth,[11],1.01
same,normalized growth,[12],1
same,normalized growth,[13],1.02
same,normalized growth,[1],0.892
same,normalized growth,[14],1.01
same,normalized growth,[2],1.02
same,normalized growth,[3],0.997
same,normalized growth,[15],0.999
same,normalized growth,[16],1.04
same,normalized growth,[17],0.989
same,normalized growth,[18],1.05
same,normalized growth,[19],0.992
same,normalized growth,[20],1.02
same,normalized growth,[21],1.03
same,normalized growth,[22],0.951
same,normalized growth,[23],1.02
same,normalized growth,[24],1.02
same,normalized growth,[4],0.999
same,normalized growth,[5],1.03
same,normalized growth,[6],0.999
same,normalized growth,[7],1.01
same,normalized growth,[25],1.05
same,normalized growth,[26],1.01
same,normalized growth,[27],1.03
same,normalized growth,[8],1.02
same,normalized growth,[28],1.02
same,normalized growth,[29],1.04
same,normalized growth,"S. cerevisiae strains, strain wild type, active compounds read low",1.03
CCc1nnc(N=CNO)s1,normalized growth,[9],0.956
same,normalized growth,[10],0.846 (active)
same,normalized growth,[11],0.913
same,normalized growth,[12],0.932
same,normalized growth,[13],0.989
same,normalized growth,[1],0.978
same,normalized growth,[14],0.843 (active)
same,normalized growth,[2],0.973
same,normalized growth,[3],0.992
same,normalized growth,[15],0.573 (active)
same,normalized growth,[16],0.79 (active)
same,normalized growth,"S. cerevisiae deletion strains, locus YJL187C, strain SWE1, active compounds read low",0.817 (active)
same,normalized growth,[17],0.97
same,normalized growth,[18],0.809 (active)
same,normalized growth,[19],0.967
same,normalized growth,[20],1
same,normalized growth,[21],0.803
same,normalized growth,[22],0.947
same,normalized growth,[23],0.855 (active)
same,normalized growth,[24],0.879 (active)
same,normalized growth,[4],0.968
same,normalized growth,[7],0.965
same,normalized growth,[25],0.823 (active)
same,normalized growth,[26],1.01
same,normalized growth,[27],0.944
same,normalized growth,"S. cerevisiae deletion strains, locus YOL006C, strain TOP1, active compounds read low",0.465 (active)
same,normalized growth,[8],0.909
same,normalized growth,[28],0.99
same,normalized growth,[29],0.795
